# In PMC7819943, “Rice protein-binding microarrays: a tool to detect cis-acting elements near promoter regions in rice”:
# Over roughly 35,000 sequences, “fluorescence intensity (a.u.)” has its median near 10,000; the highest 2% begin near 52,000. Many of the other results were omitted from the sample, so the highest values are more common in it than they were.
# Target: T1, OsWOX13 (Oryza sativa, UniProt Q5QMM3 1-267)
# T1 sequence: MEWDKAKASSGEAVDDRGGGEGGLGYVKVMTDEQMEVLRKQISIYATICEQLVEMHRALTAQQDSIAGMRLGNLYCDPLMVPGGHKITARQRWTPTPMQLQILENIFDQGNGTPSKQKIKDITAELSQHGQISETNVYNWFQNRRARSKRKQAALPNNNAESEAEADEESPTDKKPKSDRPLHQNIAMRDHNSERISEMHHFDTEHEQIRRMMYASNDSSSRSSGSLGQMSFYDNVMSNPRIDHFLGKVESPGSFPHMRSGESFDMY
# Experiment: protein-binding microarray (RPBM); PBS, 2% BSA, 51.3 ng/ul salmon testes DNA, 50 uM zinc acetate, 200 nM TF, 25 C, 1 h; high values mean tight binding
# Conditions: protein: recombinant; tags: N-terminal polyhistidine and DsRed monomer fusion (pET32a); label: CyDye5-dUTP incorporated in the synthesized complementary strand; 3' TTTTT single-stranded linker to array surface; dsDNA, one strand shown
# How it was run: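 An Axon 4000B scanner gave the binding signal as per-feature fluorescence intensity in arbitrary units. This followed washing of a custom Agilent array that had been incubated for 1 h at 25 °C with 200 nM protein in PBS, 2% BSA, salmon testes DNA and 50 µM zinc acetate. The proteins were transcription factors fused at the N-terminus to polyhistidine and DsRed, expressed in E. coli BL21-CodonPlus and purified on Ni–NTA.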
row,Sequence,binding signal
1,GATTTGATTTAAATCTTGAATAAATTTAATAAAATCCTATCGGAGTCACCTAGTGCAG,10000 fluorescence intensity (a.u.)
2,CACATGCAAATTATCGTGCGTCTGTATGTGGCATGCTTGTCGGAGTCACCTAGTGCAG,4230 fluorescence intensity (a.u.)
3,AATTATTTAAATCAATGTAACTCAAAAGTTAATAAACGTGCGGAGTCACCTAGTGCAG,13100 fluorescence intensity (a.u.)
4,TTGTGATTTGTTAGAATTGTATTTTACAATGTGTAGTATGCGGAGTCACCTAGTGCAG,39800 fluorescence intensity (a.u.)
5,AAAATTCATGATTGATTTTGTAGTGGATCAACCTTGCCAACGGAGTCACCTAGTGCAG,52400 fluorescence intensity (a.u.)
6,TTTAATCACTAATTAATTGTTGATTAGCGGCAAGTGTGACCGGAGTCACCTAGTGCAG,63800 fluorescence intensity (a.u.)
7,TAAGTAGATCGAAAATGTTTCAATCATTTAAATCAGGCGTCGGAGTCACCTAGTGCAG,4180 fluorescence intensity (a.u.)
8,GTCTCGATATAATTATGAATTTTGAAATATATAAACCCATCGGAGTCACCTAGTGCAG,8250 fluorescence intensity (a.u.)
9,GTAATTGGGAGGGAATTTCTCCTTTACTTCGCCTAAACAACGGAGTCACCTAGTGCAG,14100 fluorescence intensity (a.u.)
10,GACTTGTAATTTGTAGCAGTGGTAAGAAATAAATCTGACCCGGAGTCACCTAGTGCAG,3900 fluorescence intensity (a.u.)
11,TCTAAATGATTGTTATTTTCTTTCCTATTGTAAAGTTCAACGGAGTCACCTAGTGCAG,18900 fluorescence intensity (a.u.)
12,CATGACATACAATTTATCAGATCCAATTTTAGGATTATTCCGGAGTCACCTAGTGCAG,10900 fluorescence intensity (a.u.)
13,AATAACTGATGACTGTGAATGATTGATACGATGTAGTAGGCGGAGTCACCTAGTGCAG,65300 fluorescence intensity (a.u.)
14,GCCACTAAATTAATCCGGTGATTGATCATGTGTGGAAGCACGGAGTCACCTAGTGCAG,54200 fluorescence intensity (a.u.)
15,ACTATTCTATTATGATGATTAGGCTGTTATTGGTTGAAGTCGGAGTCACCTAGTGCAG,7170 fluorescence intensity (a.u.)
16,TGATTAAAATTGACATTAAAATTATAGTTTTGTGATGACTCGGAGTCACCTAGTGCAG,19100 fluorescence intensity (a.u.)
17,GAATAATTACCGAAAAGGCAATTAATTAGTGACAGGGAGTCGGAGTCACCTAGTGCAG,26200 fluorescence intensity (a.u.)
18,ATTGATAATTAGTTCACCGAAGTAGTAGGGCGCGACACGCCGGAGTCACCTAGTGCAG,15900 fluorescence intensity (a.u.)
19,AGGATTGTTTCTGATGATTTGGGCCCGGAAAGACATAAGGCGGAGTCACCTAGTGCAG,7510 fluorescence intensity (a.u.)
20,ACGGTAATTAACGTTGATTACCATAATTAGCGGCGCATTGCGGAGTCACCTAGTGCAG,65200 fluorescence intensity (a.u.)
21,GAGATTTGTTTGATGTATCAGGGTGTCACGTTGTCATGTTCGGAGTCACCTAGTGCAG,3440 fluorescence intensity (a.u.)
22,CCTAATTAATCCATGATTAGTCATAAGTGTTACAATAATCCGGAGTCACCTAGTGCAG,55500 fluorescence intensity (a.u.)

row,Sequence,binding signal
1,GTGATGATGAATTAATTGCTGAATGGCGAATGCAGTGCAGCGGAGTCACCTAGTGCAG,58900 fluorescence intensity (a.u.)
2,CAAATTTATAATAATTAAAATTTAATTAATTATGTGTTAACGGAGTCACCTAGTGCAG,57700 fluorescence intensity (a.u.)
3,GTATGATTATCTTTCTTCGAGTAATTAACACGAAACGATGCGGAGTCACCTAGTGCAG,40700 fluorescence intensity (a.u.)
4,ATTTGATCTGATTTGATTAATTTTGCATGCACGCGAATGGCGGAGTCACCTAGTGCAG,61700 fluorescence intensity (a.u.)
5,AGCCTAATTAATTCGTCATTAGCATATGTGGGTTATTATACGGAGTCACCTAGTGCAG,27800 fluorescence intensity (a.u.)
6,CCTTGCAATCATTCATCAGAGGAGGAGTTCTACAGTGATGCGGAGTCACCTAGTGCAG,3760 fluorescence intensity (a.u.)
7,TCAAAATTGGAAGTTTTGTTGAAATTGAAACAATGTGATGCGGAGTCACCTAGTGCAG,19500 fluorescence intensity (a.u.)
8,CTATAATTTCTGGTTACGGTGGTGACAAGTCATGTGGGCTCGGAGTCACCTAGTGCAG,13900 fluorescence intensity (a.u.)
9,TTAAAATTTATATGTTAAATTATAGTGGTTTAAAATTTCACGGAGTCACCTAGTGCAG,8530 fluorescence intensity (a.u.)
10,TGTTAAATTATATCTAAGGAAACCGGTTTTGATTTCCTTCCGGAGTCACCTAGTGCAG,11100 fluorescence intensity (a.u.)
11,TAGGCCCACTAATTAGGCCCATCCAACACGCCGTCCGACGCGGAGTCACCTAGTGCAG,4020 fluorescence intensity (a.u.)
12,ATAATTAGACTTCTTGTTGCCTTCACCTATTTTAACACATCGGAGTCACCTAGTGCAG,13000 fluorescence intensity (a.u.)
13,GGCTTAATTGTTGATTAAACATCAGGCTCTTCTTGCATATCGGAGTCACCTAGTGCAG,54900 fluorescence intensity (a.u.)
14,TTAATTGTAAGTTTAACTATTGCTACTTCGCTTGCAGCGTCGGAGTCACCTAGTGCAG,13600 fluorescence intensity (a.u.)
15,TTTAATCACAAGCAAATCAATTAACTCATCCATACTCATCCGGAGTCACCTAGTGCAG,24200 fluorescence intensity (a.u.)
16,ATAATAAGTTAAAACCTAATCAATCATACGCTAATGACTTCGGAGTCACCTAGTGCAG,6780 fluorescence intensity (a.u.)
17,CACGAAATTAATTTAGCTCTACATCCGTTCTGTTTATGAACGGAGTCACCTAGTGCAG,8960 fluorescence intensity (a.u.)
18,CTTAATTACAAATTTGAAATTAATTTGCTAGGTATGTTTACGGAGTCACCTAGTGCAG,63900 fluorescence intensity (a.u.)
19,AGCTAATACTTAATTAATCACGCGTTAATGGACTGCTCCGCGGAGTCACCTAGTGCAG,26700 fluorescence intensity (a.u.)
20,TGTGACAAACAATGATTACCAAGCTTTTGGGGAAATATAGCGGAGTCACCTAGTGCAG,16900 fluorescence intensity (a.u.)
21,AATTCAAGCTCATCACTGATTTGATAAGACATTAAGATAGCGGAGTCACCTAGTGCAG,4050 fluorescence intensity (a.u.)
